PubChem BioAssay AID743366 (National Center for Advancing Translational Sciences (NCATS), 2014)
Non-standard residues stand in square brackets, D forms with d. Residues, ends and D or L forms follow the SMILES beside them. Orn = NCCC[C@H](N)C(=O)O

Assay: qHTS profiling of inhibitors of Plasmodium falciparum (HB3) proliferation (acoustic dispense)
Conditions: P. falciparum HB3 in erythrocytes, SYBR Green, 72 h; at 49.8 µM (top of the series) unless noted

Row | Compound | activity (normalised, proliferation)
1 | CC(C)Oc1cc(Nc2nc(N[C@@H](C)c3ccc(F)cn3)ncc2Cl)[nH]n1 | 2.89%
2 | CCc1cc(Nc2nccc(-c3c(-c4ccc(OC)c(C(=O)Nc5c(F)cccc5F)c4)nc4ccccn34)n2)c(OC)cc1N1CCC(N2CCN(S(C)(=O)=O)CC2)CC1 | 0.0178%
3 | C[C@H]1[C@@H](OC(=O)CCC(=O)O)O[C@@H]2O[C@@]3(C)CC[C@@H]4[C@H](C)CC[C@@H]1[C@@]24OO3 | -0.479%
4 | CCCCN(CCCC)CCC(O)c1cc2c(Cl)cc(Cl)cc2c2cc(C(F)(F)F)ccc12 (centres undefined) | -0.0223% [at 23.2 µM]
5 | NC(=NCCCCCCN=C(N)N=C(N)Nc1ccc(Cl)cc1)N=C(N)Nc1ccc(Cl)cc1 | 8.37%
6 | COc1cc2nc(N3CCCN(C)CC3)nc(NC3CCN(Cc4ccccc4)CC3)c2cc1OC | -1.22%
7 | C#Cc1cccc(Nc2ncnc3cc(OC)c(OCCCCCCC(=O)NO)cc23)c1 | -0.996%
8 | OB1OCc2cc(F)ccc21 | 0.13%
9 | CCc1nc(N)nc(N)c1-c1ccc(Cl)cc1 | 0.0675%
10 | CN[C@@H](C)C(=O)N[C@H]1CCCC[C@H]2CC[C@@H](C(=O)N[C@@H](c3ccccc3)c3cn(CCCCc4ccc(CCCCn5cc([C@@H](NC(=O)[C@@H]6CC[C@@H]7CCCC[C@H](NC(=O)[C@H](C)NC)C(=O)N76)c6ccccc6)nn5)cc4)nn3)N2C1=O | 0.411%
11 | COc1ccc(-c2cc3c(C)nc(N)nc3n(C3CCC(OCCO)CC3)c2=O)cn1 (centres undefined) | -1.37%
12 | COc1ncnc(NS(=O)(=O)c2ccc(N)cc2)c1OC | 102%
13 | C[C@H](Cn1cnc2c(N)ncnc21)OCP(=O)(O)O | 92.2%
14 | CS[C@H]1SC[C@@H]2C(=O)N(C)[C@H](C(C)C)C(=O)OC[C@H](NC(=O)c3cnc4ccccc4n3)C(=O)N[C@H](C)C(=O)N(C)[C@@H]1C(=O)N(C)[C@H](C(C)C)C(=O)OC[C@H](NC(=O)c1cnc3ccccc3n1)C(=O)N[C@H](C)C(=O)N2C | 1.22%
15 | CCN(CC)Cc1cc(Nc2ccnc3cc(Cl)ccc23)ccc1O | -0.453% [at 23.2 µM]
16 | Cc1cn(-c2cc(NC(=O)c3ccc(C)c(Nc4nccc(-c5cccnc5)n4)c3)cc(C(F)(F)F)c2)cn1 | 1.32%
17 | CC(C)C[C@@H]1NC(=O)[C@H](CCCN)NC(=O)[C@H](C(C)C)NC(=O)[C@@H]2CCCN2C(=O)[C@@H](Cc2ccccc2)NC(=O)[C@H](CC(C)C)NC(=O)[C@H](CCCN)NC(=O)[C@H](C(C)C)NC(=O)[C@@H]2CCCN2C(=O)[C@@H](Cc2ccccc2)NC1=O (cyclo(V[Orn]L[dF]PV[Orn]L[dF]P)) | 3.19%

Row | Compound | activity (normalised, proliferation)
18 | Cn1c(=O)n(-c2ccc(C(C)(C)C#N)cc2)c2c3cc(-c4cnc5ccccc5c4)ccc3ncc21 | 1.54%
19 | COC1=C2C[C@@H](C)C[C@H](OC)[C@@H](O)[C@@H](C)C=C(C)[C@H](OC(N)=O)[C@@H](OC)C=CC=C(C)C(=O)NC(=CC1=O)C2=O | -2.24%
20 | O[C@H](c1cc(C(F)(F)F)nc2c(C(F)(F)F)cccc12)[C@H]1CCCCN1 | 3.25% [at 23.2 µM]
21 | COc1ccc(-c2nc(N3CCOCC3)c3sc(CN(C)c4ncc(C(=O)NO)cn4)cc3n2)cn1 | -1.14%
22 | CC[C@]1(O)C[C@H]2CN(CCC3=c4ccccc4=N[C]3[C@@](C(=O)OC)(c3cc4c(cc3OC)N(C)[C@H]3[C@@](O)(C(N)=O)[C@H](O)[C@]5(CC)C=CCN6CC[C@]43[C@@H]65)C2)C1 | 2.35%
23 | CCCCCCOC(=O)C1(O)CC2OC1(C)n1c3ccccc3c3c4c(c5c6ccccc6n2c5c31)C(=O)NC4 (centres undefined) | 100% [at 1.88 µM]
24 | Cc1nc2c(C#N)cccc2n1-c1ccc(C(=O)NC2CC2)s1 | 1.48%
25 | Cn1cnc(=N)c2[nH]cnc21 | 1.41%
26 | CC(C=CC(=O)NO)=C[C@@H](C)C(=O)c1ccc(N(C)C)cc1 | -0.304%
27 | COc1cc(NCc2ccc3nc(N)nc(N)c3c2C)cc(OC)c1OC | -2.34%
28 | CN([C@@H](Cc1ccc(OS(=O)(=O)c2cccc3cnccc23)cc1)C(=O)N1CCN(c2ccccc2)CC1)S(=O)(=O)c1cccc2cnccc12 | 0.0465%
29 | CC(C)[C@H](C(=O)Nc1ccc(C(=O)NO)cc1)c1ccccc1 | -0.656%
30 | FC(F)c1nc2ccccc2n1-c1nc(N2CCOCC2)nc(N2CCOCC2)n1 | 25.3%
31 | Cc1cn[nH]c1 | 39.3%
32 | Nc1cccc(-c2csc(NC(=O)CCCCCCC(=O)NO)n2)c1 | -0.958%
33 | CO[C@H]1O[C@@H]2O[C@@]3(C)CC[C@@H]4[C@@H](C)CC[C@@H]([C@H]1C)[C@@]24OO3 | -0.929%
34 | CC[C@H]1CN2CCc3cc(OC)c(OC)cc3[C@H]2C[C@@H]1C[C@@H]1NCCc2cc(OC)c(OC)cc21 | -0.337%
